Assay [1] addresses Estrogen receptor beta (Homo sapiens) (UniProt Q92731). Put plainly: qHTS assay to identify small molecule agonists of the estrogen receptor beta (ER-beta) signaling pathway (AID 1259377; active = well fitted activation curve with a large enough effect in the signal ratio in the repeat runs, not every such curve was filed as active; the % refers to the signal ratio). In short, it runs like this:
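Reporter cells (HEK293T, ER-beta-UAS-bla) receive compounds or DMSO after a 6 hr pre-incubation. They then incubate 16 hr at 37C/5% CO2, and fluorescence from LiveBLAzer B/G substrate is measured after 2 hours at room temperature.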

Assay [2] shares this target. Put plainly: qHTS assay to identify small molecule antagonists of the estrogen receptor beta (ER-beta) signaling pathway (AID 1259378; active = well fitted inhibition curve with a large enough effect in the signal ratio in the repeat runs, not every such curve was filed as active; the % refers to the signal ratio). In short, it runs like this: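 ER-beta-UAS-bla HEK293T cells in 2% charcoal-stripped FBS medium treated with compound plus 1nM final 17-beta-estradiol for 16 hr at 37C. Beta-lactamase reporter read by FRET substrate fluorescence after 2 hours at room temperature.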
(In qHTS, concentration-response curves come from the screen itself.)

Assay [3] can be described thus: qHTS assay to identify small molecule agonists of the androgen receptor (AR) signaling pathway in the presence of an antagonist - cell viability counter screen (AID 1259379).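 Also: MDA-kb2 human breast cancer cells carrying an MMTV luciferase reporter; series mostly up to about 92 µM; nearly all actives have a fitted effect of over 25% in size.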 In short, it runs like this:
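Counter screen for cell viability run in parallel with the AR agonist-mode luciferase assay. MDA-kb2 cells were co-treated with nilutamide (3.0uM final) and compounds, then incubated 16 hr at 37C, and CellTiter-Fluor fluorescence was measured.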

The nature of assay [4]: qHTS assay to identify small molecule agonists of the estrogen receptor beta (ER-beta) signaling pathway - cell viability counter screen (AID 1259380). Also: nearly all actives have a fitted effect of over 30% in size. In short, it runs like this: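 In this qHTS counter screen, HEK293T cells carrying an ER-beta/UAS beta-lactamase reporter, grown in 2% charcoal-stripped FBS, received compound for 16 hr; ATP-based CellTiter-Glo luminescence was then read after 30 min at room temperature.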

The target in assay [5] is Androgen receptor (Homo sapiens) (UniProt P10275). Put plainly: qHTS assay to identify small molecule agonists of the androgen receptor (AR) signaling pathway in the presence of an antagonist (AID 1259381; calls by dose curve; also: nearly all actives have a fitted effect of over 15% in size). The method in brief: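 AR antagonist background: nilutamide 3.0uM final. Cell line: MDA-kb2, MMTV-driven luciferase, responsive to both AR and GR. Exposure 16hr, 37C, no CO2; ONE-Glo luminescence.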
Sequence of Androgen receptor (Homo sapiens) (P10275 whole entry, looked up): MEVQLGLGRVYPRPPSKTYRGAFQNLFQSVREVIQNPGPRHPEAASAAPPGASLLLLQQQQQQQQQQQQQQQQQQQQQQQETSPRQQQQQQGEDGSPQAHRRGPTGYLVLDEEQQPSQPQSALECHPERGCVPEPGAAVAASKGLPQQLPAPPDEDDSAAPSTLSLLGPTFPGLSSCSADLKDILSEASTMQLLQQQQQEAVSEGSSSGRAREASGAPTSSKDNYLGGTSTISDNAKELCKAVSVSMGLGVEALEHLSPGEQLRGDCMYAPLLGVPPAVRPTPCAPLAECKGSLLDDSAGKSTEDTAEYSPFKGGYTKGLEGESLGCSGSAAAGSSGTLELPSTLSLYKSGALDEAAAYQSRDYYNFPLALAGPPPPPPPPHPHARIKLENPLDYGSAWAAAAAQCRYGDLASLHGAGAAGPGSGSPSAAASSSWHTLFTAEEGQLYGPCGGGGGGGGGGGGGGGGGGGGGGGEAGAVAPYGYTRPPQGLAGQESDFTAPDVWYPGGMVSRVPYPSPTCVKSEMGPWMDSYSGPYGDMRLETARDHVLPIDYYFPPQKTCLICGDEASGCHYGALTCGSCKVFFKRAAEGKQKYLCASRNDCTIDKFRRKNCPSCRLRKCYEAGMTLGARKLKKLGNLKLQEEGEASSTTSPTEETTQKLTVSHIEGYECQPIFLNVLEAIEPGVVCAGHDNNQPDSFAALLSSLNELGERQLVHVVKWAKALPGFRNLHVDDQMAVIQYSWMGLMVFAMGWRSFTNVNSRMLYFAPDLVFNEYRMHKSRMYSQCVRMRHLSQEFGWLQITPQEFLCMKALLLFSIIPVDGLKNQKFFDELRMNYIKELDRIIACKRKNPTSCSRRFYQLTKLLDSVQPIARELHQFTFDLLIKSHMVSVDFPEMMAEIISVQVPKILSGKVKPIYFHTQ

Assay [6] can be described thus: qHTS assay to identify small molecule antagonists of the estrogen receptor beta (ER-beta) signaling pathway - cell viability counter screen (AID 1259382). Also: series mostly up to about 92 µM; nearly all actives have a fitted effect of over 55% in size. In short, it runs like this: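 HEK293T ER-beta-UAS-bla, 2% charcoal-stripped FBS; compounds + 1nM E2 16 hr 37C; CellTiter-Glo luminescence, 30 min RT.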
A short description of assay [7]: qHTS assay to identify small molecule agonists or antagonists of the thyroid stimulating hormone receptor (TSHR) signaling pathway - wild type cell line counter screen (AID 1259384; calls by dose curve). In short, it runs like this:
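Wild-type Hek293 cells, 800/well, 18 h at 37C, then compound with Ro20-1724 for 30 min RT. cAMP by HTRF (cAMP-d2/anti-cAMP cryptate), 1 h RT, fluorescence read. 15 concentrations, triplicates.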

The nature of assay [8]: qHTS assay to identify small molecule agonists of the estrogen receptor alpha (ER-alpha) signaling pathway in the presence of an antagonist - cell viability counter screen (AID 1259386).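 Also: series mostly up to about 92 µM; cells exposed to compounds for 22 h at 37 °C before the viability read; nearly all actives have a fitted effect of over 30% in size.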 In short, it runs like this:
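Steps: 5-day stripped-FBS culture; seed and incubate 24hr; add ICI-182,780 (10.0nM final); pin 15-point compound titration; incubate 22hr at 37C; add CellTiter-Fluor at 21hr; read fluorescence.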

Assay [9] in a line: qHTS assay to identify small molecule antagonists of the progesterone receptor (PR) signaling pathway - cell viability counter screen (AID 1346798). Also: series mostly up to about 92 µM; nearly all actives have a fitted effect of over 50% in size. In short, it runs like this:
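In the same plates used for the beta-lactamase readout, cell viability of compound- and R5020-treated PR-UAS-bla HEK293T cells (16 hr, 37C) was assessed by CellTiter-Glo luminescence.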

The nature of assay [10]: qHTS assay to identify small molecule antagonists of the TGF-beta/Smad signaling pathway - cell viability counter screen (AID 1346824). Also: nearly all actives have a fitted effect of over 50% in size. The method in brief: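 SBE-bla HEK 293T cells, incubated overnight, then compound plus 0.25 ng/mL TGF-beta1 (stock added) for 5 hr at 37 C. Viability was read in the same wells by CellTiter-Glo luminescence after 30 min at room temperature.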

A short description of assay [11]: qHTS assay to identify small molecule agonists of the TGF-beta/Smad signaling pathway - cell viability counter screen (AID 1346829). Also: top concentration of the series differs between compounds; nearly all actives have a fitted effect of over 45% in size. In short, it runs like this: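 SBE-bla HEK 293T cells plated overnight, compound exposure 5 hr at 37 C. Viability read in the same wells by CellTiter-Glo luminescence after 30 min at room temperature, following the beta-lactamase read.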

Assay [12] in a line: qHTS assay to identify small molecule agonists of the TGF-beta/Smad signaling pathway (AID 1346859; active = well fitted activation curve with a large enough effect in the signal ratio in the repeat runs, not every such curve was filed as active; the % refers to the signal ratio; also: series mostly up to about 77 µM). The method in brief:
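Screening used HEK 293T SBE-bla cells at 4,000/well. Test agents: 5 hr, 37 C. Detection: FRET substrate, 2 hr RT, then excitation 405 nm with emissions at 460 and 530 nm.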

Assay [13] has as its target Thyrotropin-releasing hormone receptor (Homo sapiens) (UniProt P34981). Put plainly: qHTS assay to identify small molecule antagonists of the thyrotropin-releasing hormone receptor (TRHR) signaling pathway (AID 1346877; active = well fitted inhibition curve with a large enough effect in the repeat runs, not every such curve was filed as active; also: series mostly up to about 51 µM). In short, it runs like this: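 Human TRHR in HEK293 cells; inhibition of the intracellular calcium rise triggered by 1 nM TRH was followed by fluorescence over 3 min. Compounds were run at 15 concentrations, three replicates each.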

Assay [14] shares this target. Briefly: qHTS assay to identify small molecule agonists of the thyrotropin-releasing hormone receptor (TRHR) signaling pathway (AID 1346891; calls by dose curve; also: series mostly up to about 58 µM). In short, it runs like this:
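Readout was intracellular calcium fluorescence in TRHR-Hek293 cells. Cells were incubated 18 h, dye-loaded 2 h at 37 °C, and treated with compound in agonist mode.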

A short description of assay [15]: Human pregnane X receptor (PXR) small molecule agonists, qHTS cell viability counter screen (AID 1346977). Also: nearly all actives have a fitted effect of over 50% in size. Also: potency is read from the fitted curve at half-maximal effect. In short, it runs like this:
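In each well, the PXR reporter HepG2 line was checked for viability: CellTiter-Fluor reagent added 23hr post-dosing, fluorescence read after 1hr incubation at 37C.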

Assay [16] deals with Estrogen receptor (Homo sapiens) (UniProt P03372). Put plainly: qHTS assay to identify small molecule agonists of the estrogen receptor alpha (ER-alpha) signaling pathway in the presence of an antagonist (AID 1259383; calls by dose curve; also: top concentration of the series differs between compounds; nearly all actives have a fitted effect of over 15% in size). The method in brief: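 ER-alpha agonism measured under antagonist challenge: 10.0nM ICI-182,780 (final) plus compound, 15 concentrations, 22hr, VM7Luc4E2 ERE-luciferase cells. Read by luminescence.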
Sequence of Estrogen receptor (Homo sapiens) (P03372 whole entry, looked up): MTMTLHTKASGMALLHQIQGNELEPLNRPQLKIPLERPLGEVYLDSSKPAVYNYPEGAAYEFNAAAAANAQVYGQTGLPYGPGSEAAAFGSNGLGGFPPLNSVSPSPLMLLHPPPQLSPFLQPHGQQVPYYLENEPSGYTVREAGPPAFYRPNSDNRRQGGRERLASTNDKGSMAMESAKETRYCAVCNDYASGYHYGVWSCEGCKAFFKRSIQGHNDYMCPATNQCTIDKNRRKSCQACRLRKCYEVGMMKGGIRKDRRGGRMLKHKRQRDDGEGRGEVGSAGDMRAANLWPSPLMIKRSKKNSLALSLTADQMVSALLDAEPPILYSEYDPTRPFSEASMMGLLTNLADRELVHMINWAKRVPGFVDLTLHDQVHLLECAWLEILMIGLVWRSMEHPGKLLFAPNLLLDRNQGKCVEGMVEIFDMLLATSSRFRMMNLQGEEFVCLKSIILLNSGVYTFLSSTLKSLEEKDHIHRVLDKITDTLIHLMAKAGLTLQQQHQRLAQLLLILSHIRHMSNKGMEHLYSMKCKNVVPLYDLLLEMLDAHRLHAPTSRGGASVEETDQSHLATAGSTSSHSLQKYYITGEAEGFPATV

Assay [17] addresses Progesterone receptor (Homo sapiens) (UniProt P06401). Put plainly: qHTS assay to identify small molecule agonists of the progesterone receptor (PR) signaling pathway (AID 1346784; calls by dose curve; also: nearly all actives have a fitted effect of over 30% in size). The method in brief: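 Reporter assay, GripTite PR-UAS-bla HEK 293T cells: 16 hr exposure to DMSO-dissolved compounds at 37C, 5% CO2, in steroid-depleted (2% charcoal-stripped FBS) medium; beta-lactamase measured by FRET fluorescence.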

Assay [18] shares this target. Briefly: qHTS assay to identify small molecule antagonists of the progesterone receptor (PR) signaling pathway (AID 1346795; active = well fitted inhibition curve with a large enough effect in the signal ratio in the repeat runs, not every such curve was filed as active; the % refers to the signal ratio). The method in brief: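 Stimulus R5020 at 1 nM final; cells HEK293T PR-UAS-bla; medium with 2% charcoal-stripped FBS; compound exposure 16 hr at 37C, 5% CO2; detection by FRET beta-lactamase substrate, 2 hr, room temperature.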
A short description of assay [19]: qHTS assay to identify small molecule agonists of the progesterone receptor (PR) signaling pathway - cell viability counter screen (AID 1346799; calls by dose curve; also: nearly all actives have a fitted effect of over 45% in size). The method in brief: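 Multiplexed viability read: CellTiter-Glo luminescence, 30 min RT, following LiveBLAzer FRET measurement on PR-UAS-bla HEK293T cells exposed to compounds 16 hr.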
The target in assay [20] is Thyrotropin receptor (Homo sapiens) (UniProt P16473). Briefly: qHTS assay to identify small molecule antagonists of the thyroid stimulating hormone receptor (TSHR) signaling pathway (AID 1259385; calls by dose curve; also: nearly all actives have a fitted effect of over 20% in size). In short, it runs like this: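 TSHR-HEK293 cells (800/well) plated 18 h, then compounds with Ro20-1724 and TSH at 1.5 ng/mL final, 30 min at room temperature. cAMP quantified by HTRF (cAMP-d2/anti-cAMP-cryptate, 1 h); 15 concentrations in triplicate.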
Sequence of Thyrotropin receptor (Homo sapiens) (P16473 whole entry, looked up): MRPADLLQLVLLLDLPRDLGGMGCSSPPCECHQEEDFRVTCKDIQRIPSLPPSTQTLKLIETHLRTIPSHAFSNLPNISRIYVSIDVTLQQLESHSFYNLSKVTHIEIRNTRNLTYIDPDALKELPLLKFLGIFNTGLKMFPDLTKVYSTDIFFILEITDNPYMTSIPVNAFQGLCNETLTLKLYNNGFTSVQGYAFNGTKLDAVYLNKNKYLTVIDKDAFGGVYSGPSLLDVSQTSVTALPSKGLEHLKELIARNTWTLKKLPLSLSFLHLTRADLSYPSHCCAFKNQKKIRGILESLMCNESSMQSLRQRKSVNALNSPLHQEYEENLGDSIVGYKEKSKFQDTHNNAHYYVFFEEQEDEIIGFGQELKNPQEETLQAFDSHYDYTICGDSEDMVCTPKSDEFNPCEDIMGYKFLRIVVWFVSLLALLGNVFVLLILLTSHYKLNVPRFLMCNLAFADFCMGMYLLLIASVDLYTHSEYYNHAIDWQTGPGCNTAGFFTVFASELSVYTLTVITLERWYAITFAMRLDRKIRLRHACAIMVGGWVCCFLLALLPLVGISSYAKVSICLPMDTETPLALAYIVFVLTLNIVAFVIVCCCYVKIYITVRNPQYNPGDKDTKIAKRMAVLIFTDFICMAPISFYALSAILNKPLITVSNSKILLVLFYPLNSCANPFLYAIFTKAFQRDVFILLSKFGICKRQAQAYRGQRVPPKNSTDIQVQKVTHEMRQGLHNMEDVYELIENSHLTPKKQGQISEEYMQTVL

Molecules are shown by their SMILES. Results filed as inconclusive are left out. The source holds several records for some structures; these can differ, active in one and inactive in another. Activity calls are given as the source filed them. Unless noted, calls follow the shape of the dose curve; as a rule, active = well fitted curve in the direction sought with a large enough effect in the repeat runs; inconclusive = weak or mixed curves; inactive = no such curve, though single readings can be large; an effect the other way counts as inactive or inconclusive.

Sequence of Estrogen receptor beta (Homo sapiens) (Q92731 whole entry, looked up): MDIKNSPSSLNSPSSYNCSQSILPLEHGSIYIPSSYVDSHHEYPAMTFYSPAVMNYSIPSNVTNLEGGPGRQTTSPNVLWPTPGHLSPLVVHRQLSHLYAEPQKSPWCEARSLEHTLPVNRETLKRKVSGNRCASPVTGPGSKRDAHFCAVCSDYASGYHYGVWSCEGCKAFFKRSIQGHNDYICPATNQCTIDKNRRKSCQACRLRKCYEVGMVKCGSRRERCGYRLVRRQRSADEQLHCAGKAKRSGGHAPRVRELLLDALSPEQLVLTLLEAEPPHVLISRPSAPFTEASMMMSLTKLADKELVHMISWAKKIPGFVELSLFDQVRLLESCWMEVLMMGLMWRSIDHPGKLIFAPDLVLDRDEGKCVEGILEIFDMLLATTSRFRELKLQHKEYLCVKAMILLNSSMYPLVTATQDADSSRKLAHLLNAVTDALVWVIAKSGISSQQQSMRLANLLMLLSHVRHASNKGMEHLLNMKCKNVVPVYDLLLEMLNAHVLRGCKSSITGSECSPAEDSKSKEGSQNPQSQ
Sequence of Thyrotropin-releasing hormone receptor (Homo sapiens) (P34981 whole entry, looked up): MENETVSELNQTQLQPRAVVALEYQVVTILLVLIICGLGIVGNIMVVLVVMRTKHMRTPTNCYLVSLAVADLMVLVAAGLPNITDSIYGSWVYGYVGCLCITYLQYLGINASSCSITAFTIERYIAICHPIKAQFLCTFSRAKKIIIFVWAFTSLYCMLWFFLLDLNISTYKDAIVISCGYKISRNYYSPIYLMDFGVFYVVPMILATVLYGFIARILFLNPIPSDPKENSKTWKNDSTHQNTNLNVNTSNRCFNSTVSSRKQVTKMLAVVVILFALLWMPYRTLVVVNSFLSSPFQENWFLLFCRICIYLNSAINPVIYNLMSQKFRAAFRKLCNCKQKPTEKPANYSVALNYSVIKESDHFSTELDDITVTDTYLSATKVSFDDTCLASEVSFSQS
Sequence of Progesterone receptor (Homo sapiens) (P06401 whole entry, looked up): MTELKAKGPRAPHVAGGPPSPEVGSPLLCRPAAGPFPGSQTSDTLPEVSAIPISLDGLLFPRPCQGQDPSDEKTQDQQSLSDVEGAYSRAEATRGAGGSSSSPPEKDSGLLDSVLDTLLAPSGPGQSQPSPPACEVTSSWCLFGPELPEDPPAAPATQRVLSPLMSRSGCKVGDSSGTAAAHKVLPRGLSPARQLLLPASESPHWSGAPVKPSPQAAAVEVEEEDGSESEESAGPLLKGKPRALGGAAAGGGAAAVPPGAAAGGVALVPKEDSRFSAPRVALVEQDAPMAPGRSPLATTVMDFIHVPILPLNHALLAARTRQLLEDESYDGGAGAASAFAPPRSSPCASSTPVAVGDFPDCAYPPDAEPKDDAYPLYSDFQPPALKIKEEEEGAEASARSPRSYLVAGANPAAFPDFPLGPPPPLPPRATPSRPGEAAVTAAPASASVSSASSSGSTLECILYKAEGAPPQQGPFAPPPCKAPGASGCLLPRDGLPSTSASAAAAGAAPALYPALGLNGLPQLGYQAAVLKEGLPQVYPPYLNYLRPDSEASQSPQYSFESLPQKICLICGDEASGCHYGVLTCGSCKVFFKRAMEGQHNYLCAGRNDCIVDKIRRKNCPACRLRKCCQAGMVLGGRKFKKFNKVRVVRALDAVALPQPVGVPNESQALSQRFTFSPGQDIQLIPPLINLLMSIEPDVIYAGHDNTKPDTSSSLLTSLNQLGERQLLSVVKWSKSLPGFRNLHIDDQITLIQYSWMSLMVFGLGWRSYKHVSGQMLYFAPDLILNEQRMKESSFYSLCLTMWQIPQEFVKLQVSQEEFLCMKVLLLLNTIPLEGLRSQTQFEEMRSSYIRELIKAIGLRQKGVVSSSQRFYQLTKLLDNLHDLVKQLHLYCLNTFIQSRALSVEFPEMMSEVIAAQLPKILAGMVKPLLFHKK

In the case of `CC(=O)C1(C)CC2=C(CCCC2(C)C)CC1C` (centres undefined), the Potency entry in assay [1], in [2], in [3], in [4], in assay [6] and in [8] was “inactive” in each case. For the same compound, the Potency result in assay [9], in [10], in assay [11], in assay [13], in assay [14] and in assay [15] was “inactive” throughout. Besides, the result in assay [5], in [7] and in assay [12] was inactive.
In the case of `Cc1c(C(N)=O)cc([N+](=O)[O-])cc1[N+](=O)[O-]`, the Potency entry in [1], in assay [2], in assay [3], in assay [4], in [6] and in [16] was “inactive” each time. The Potency entry in assay [8], in assay [17], in assay [18], in assay [9], in [19] and in [11] was “inactive” throughout. Also, the Potency entry in assay [15] is “inactive”. Also, the call in assay [7] and in [12] was inactive.
As to `COC(C)COC(C)COC(C)CO` (centres undefined), the Potency result in [1], in assay [2], in assay [3], in assay [4], in assay [6] and in assay [20] was “inactive” in each case. The Potency entry in assay [8], in [17], in assay [18], in [9], in assay [19] and in [10] was “inactive” each time. Further, the Potency result in assay [11], in assay [13], in assay [14] and in assay [15] was “inactive” each time. Moreover, the outcome in assay [5], in assay [7] and in [12] was inactive.
For the compound `CCCCC(CC)COC(=O)c1ccc(N(C)C)cc1` (centres undefined), the Potency result in assay [1], in [2], in assay [3], in [4], in [6] and in [20] was “inactive” in each case. Further, the Potency entry in [8], in assay [17], in [18], in [9], in assay [10] and in assay [11] was “inactive” throughout. Moreover, the Potency entry in assay [15] is “inactive”. Also, the call in [7] and in assay [12] was inactive.
For the compound `O=[N+]([O-])c1ccc2c(c1)Cc1ccccc1-2`, the Potency entry in [1], in assay [2], in assay [3], in assay [4], in assay [6] and in assay [16] was “inactive” in each case. Besides, the Potency entry in [8], in [17], in [9], in assay [19], in [10] and in [11] was “inactive” each time. Besides, in assay [15], the Potency entry was “inactive”. Also, the compound was called inactive in assay [7] and in [12].
On to `COC(=O)c1ccccc1`, for which the Potency entry in [1], in assay [2], in [3], in assay [4], in assay [6] and in assay [20] was “inactive” throughout. The Potency entry in assay [8], in [17], in [18], in [9], in assay [10] and in [11] was “inactive” in each case. For the same compound, the Potency entry in [13], in assay [14] and in assay [15] was “inactive” each time. For the same compound, the call in assay [7] and in assay [12] was inactive.
Turning to `CC(C(=O)O)c1cccc(C(=O)c2ccccc2)c1` (centres undefined), the Potency entry in assay [1], in assay [2], in assay [3], in assay [4], in assay [6] and in assay [20] was “inactive” each time. For the same compound, the Potency result in assay [8], in [17], in assay [18], in assay [9], in assay [19] and in assay [10] was “inactive” each time. In addition, the Potency entry in assay [11], in assay [13] and in assay [14] was “inactive” throughout. For the same compound, the outcome in assay [7] was inactive.
Turning to `CC(C)CC(C)(O)C#CC(C)(O)CC(C)C` (centres undefined), the Potency entry in assay [1], in assay [2], in assay [3], in assay [4], in [6] and in assay [20] was “inactive” in each case. For the same compound, the Potency result in assay [8], in assay [17], in [18], in [19], in assay [10] and in [11] was “inactive” in each case. Further, the Potency result in assay [13] and in assay [14] was “inactive” each time. In addition, the call in [7] and in [12] was inactive. In addition, the Potency in assay [15] was 31.6 µM (active) and inactive.

For the origin of these results see PubChem BioAssay (Tox21).
